Hits are enriched below; roughly 3.4% of the tested compounds scored in any of these assays.
Vif imaging = inhibitors of HIV Vif; HEK293T cells, Vif self-association by quenched fluorescence, imaging, 24 h; inhibition, % at 7.49 µM; 340,000 tested, 0.35% active; in the data active = inhibition above about 50%, passing the limit was not always enough; inconclusive = no clear call, values can overlap the other calls; inactive = below about 31%
esBAF inh = blocks esBAF chromatin remodeling in mouse ES cells; Bmi1-luciferase knock-in reporter, 24 h; 100% = twice the neutral-well signal; reporter increase, % at 12.5 µM; AID 602393; 350,000 tested, 2% active; in the data active = activation above about 40%; inconclusive = no clear call, values can overlap the other calls;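 also: 0% = median of the plate's neutral control wells and 100% = double that signal; a rise in the Bmi1 reporter signal indicates esBAF inhibition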
HSF1 inh = HSF1 inhibition; NIH3T3-HGL HSE-luciferase, MG132-induced, luminescence 8 h; active compounds read low; activity change, negative = inhibition, % at 7.5 µM (by protocol); 300,000 tested, 0.77% active;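 active = more than half of replicate wells show activity change below -50%, luminescence cut by over half; inconclusive = some wells, but at most half, below -50%; inactive = no replicate well below -50%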;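 also: luciferase reports HSF-1 transcriptional activity via heat shock element; 0% = median of DMSO wells and -100% = zero luminescence signal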
HSF1 activator = increases HSF-1 driven luciferase reporter signal; AID 504408; NIH3T3-HGL HSF-1 luciferase reporter, MG132, 8 h; 100% = twice DMSO control signal; 300,000 tested, 1.7% active; activation, % at 9 µM;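 active = mean replicate activation of at least 50% with a set share of replicates each reaching 50%; inconclusive = only one of those two conditions met; inactive = mean below 50% and too few replicates reaching it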;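 also: 0% = median of the neutral control wells and 100% = twice that signal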
Numbers without * were called inactive; ? = inconclusive; . = no result given.

SMILES	Vif imaging	esBAF inh	HSF1 inh	HSF1 activator
CCOC(=O)c1c(N2C(=O)C3C4C=CC(O4)C3C2=O)sc2c1CCCC2 (configuration not stated)	0	-5	68	104*
O=C(Nc1nnc(-c2ccccc2F)s1)c1cccnc1	-2	60*	11	26
Cc1ccc(NC(=O)c2cccs2)cc1	6	61*	20	14
C[C@@H]1CN([C@H](C)CO)S(=O)(=O)c2ccc(C#Cc3ccccc3)cc2O[C@@H]1CN(C)C(=O)c1ccccn1	.	5	.	.
Cc1noc(C)c1NC(=O)Nc1ccc2c(c1)C(=O)N([C@@H](C)CO)C[C@H](C)[C@H](CN(C)S(=O)(=O)c1cn(C)cn1)O2	.	-2	.	.
COc1ccc(S(=O)(=O)Nc2ccc3c(c2)C(=O)N([C@H](C)CO)C[C@@H](C)[C@H](CN(C)C(=O)Nc2ccc(F)cc2)OCCCC[C@@H](C)O3)cc1	.	3	.	.
O=C(c1cnn(-c2ccccc2)c1)c1ccc2ccccc2c1O	-1	5	36	58*
C[C@H](CO)N1C[C@H](C)[C@H](CN(C)Cc2ccc(C(=O)O)cc2)OCCCC[C@H](C)Oc2ccc(NS(C)(=O)=O)cc2C1=O	.	1	.	.
O=C(CSc1ccc(-c2nc3ccccc3[nH]2)cn1)Nc1ccc2c(c1)OCCO2	55*	46*	6	39
Brc1ccc(-c2csc(/N=C/N3CCOCC3)n2)cc1	-11	51*	.	.
CCCCC[C@@H](O)c1cc2ccccc2c(=O)o1	7	43*	.	.
O=C(COC(=O)c1ccccc1O)NCCC1=CCCCC1	4	.	20	18
COc1ccc(-c2c(C)c3cc(O)ccc3oc2=O)cc1OC	3	-10	26	67*
O=c1[nH]c(CSc2ccccn2)nc2c1oc1ccccc12	-2	.	48	108*
CCOC(=O)N1CCC(NC(=O)c2ccc3c(Cl)c4c(nc3c2)CCCC4)CC1	-3	11	.	.
Cc1cc(C(F)F)n2nc(C(=O)Nc3cccc(C(F)(F)F)c3)nc2n1	-2	.	51	81*
COC(=O)C[C@H]1CC[C@@H]2[C@@H](COc3ccc(NS(=O)(=O)c4ccccc4F)cc3C(=O)N2C)O1	.	-5	.	.
COc1ccc2nc3ccccc3nc2c1NC(=O)c1ccc(Cl)cc1	106*	0	2	31
C[C@@H]1CCCCO[C@H](CN(C)Cc2ccc3c(c2)OCO3)[C@H](C)CN([C@H](C)CO)C(=O)c2cc(NS(=O)(=O)c3ccc(F)cc3)ccc2O1	.	-2	.	.
COc1ccc(-c2csc(C(O)c3ccccc3)n2)cn1 (configuration not stated)	.	61*	.	.
COc1cc2c(cc1OC)C(c1cccs1)N(C(=S)NC(C)C)CC2 (configuration not stated)	2	.	55	91*
C[C@@H]1CCCCO[C@H](CN(C)S(=O)(=O)c2cccs2)[C@@H](C)CN([C@@H](C)CO)C(=O)c2cc(NC(=O)c3ccccc3)ccc2O1	.	3	.	.
O=C(NC1CCCCC1)C(c1cccs1)N(C(=O)Cc1c[nH]c2ccccc12)c1ccc(F)cc1 (configuration not stated)	-11	4	39	51*
O=Cc1c(OCc2ccccc2)ccc2ccccc12	-1	100*	18	50
Clc1ccc(Cc2nc(-c3ccncc3)no2)cc1	-2	.	.	.
SMILES	Vif imaging	esBAF inh	HSF1 inh	HSF1 activator
N#C[C@@H]1[C@@H](c2ccccc2)[C@H](CO)N1S(=O)(=O)c1ccc(-c2ccccc2)cc1	.	0	.	.
O=C1C=C(Nc2ccccc2)c2ccccc2C1=O	3	.	47	49
CCN1C(=O)c2ccccc2S(=O)c2ccc(C(=O)NCc3ccc(OC)cc3)cc21 (configuration not stated)	-8	3	-87*	-90
CCOc1ccccc1N1CC(C(=O)NCCC2=CCCCC2)CC1=O (configuration not stated)	-3	46*	.	.
C[C@@H]1CN([C@@H](C)CO)C(=O)c2cc(NC(=O)CCN3CCOCC3)ccc2O[C@H]1CN(C)Cc1ccc(Oc2ccccc2)cc1	.	0	.	.
CC(=O)Nc1ccc(NC(=O)c2cccc3ccccc23)cc1	12	-4	-1	-3
Cc1nnc2ccc(-c3cccc(NS(=O)(=O)c4ccccc4Cl)c3)nn12	81*	3	9	7
O=C(N/N=C1\CC(c2ccccc2)Oc2ccccc21)c1cccnc1 (configuration not stated)	7	.	12	13
COc1ccc2nc(/N=C(\N)NC(=O)C(C)(C)C)nc(C)c2c1	.	48*	7	35
O=C(C[C@H]1CC[C@@H](NC(=O)Cc2ccccn2)[C@H](CO)O1)NCCCN1CCOCC1	.	0	.	.
CCN(CC)S(=O)(=O)c1ccc(N2CCOCC2)c(NC(=O)c2cc3ccccc3oc2=O)c1	20	.	27	69*
CS(=O)(=O)Nc1ccc(C2=NN(S(C)(=O)=O)C(c3ccc4nccnc4c3)C2)cc1 (configuration not stated)	4	5	4	-2

Compound activity deposited in PubChem BioAssay by Broad Institute.
